Columns and labels:
[1] = molecular target: POU1 (OCT1 POU domain) (human, UniProt P14859 260-458); test: EMSA-SELEX-seq; no BOB1; 20 mM Tris-HCl pH 7.6, 140 mM NaCl, 10% glycerol, 0.5 mM EDTA, 0.05% Triton X-100, 0.1 mg/mL BSA, 0.1 mg/mL poly(dI-dC), 5 mM DTT, room temperature, 20 min; high values mean tight binding; conditions: protein: recombinant; dsDNA, one strand shown
How it was run: (§1)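 With or without 28 ng coactivator protein, 30 ng of tagged POU-domain protein was combined with 300 ng of a PCR-amplified double-stranded random 35-nt library in 20 μL Tris–HCl pH 7.6 binding buffer for 20 min at RT. The protein came from E. coli BL21 and had been purified under denaturing conditions and renatured. Four rounds of cutting complex bands from native 6% PAGE, elution and PCR amplification preceded Illumina sequencing. The binding preference figure is the percentage of sequenced 8-mers matching a motif pattern.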

[2] = molecular target: T1, POU2 (OCT2 POU domain) (human, UniProt P09086 175-386); test: as above; conditions: protein: recombinant; dsDNA, one strand shown
T1 sequence: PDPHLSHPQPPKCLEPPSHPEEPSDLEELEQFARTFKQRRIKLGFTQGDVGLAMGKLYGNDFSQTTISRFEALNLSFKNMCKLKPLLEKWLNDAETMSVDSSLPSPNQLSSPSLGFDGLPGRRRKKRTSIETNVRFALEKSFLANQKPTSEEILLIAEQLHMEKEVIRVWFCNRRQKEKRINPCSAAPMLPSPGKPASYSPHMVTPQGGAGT
How it was run: as §1

[3] = molecular target: POU1 (OCT1 POU domain);BOB1 (OBF1, OCA-B) (human;human, UniProt P14859;Q16633 260-458;1-256, |); test: EMSA-SELEX-seq; with BOB1 (ternary complex band); 20 mM Tris-HCl pH 7.6, 140 mM NaCl, 10% glycerol, 0.5 mM EDTA, 0.05% Triton X-100, 0.1 mg/mL BSA, 0.1 mg/mL poly(dI-dC), 5 mM DTT, room temperature, 20 min; high values mean tight binding; conditions: protein: recombinant;recombinant; copies: 1;1; dsDNA, one strand shown
How it was run: as §1

[4] = molecular target: T2, POU2 (OCT2 POU domain);BOB1 (OBF1, OCA-B) (human;human, UniProt P09086;Q16633 175-386;1-256, |); test: as above; conditions: protein: recombinant;recombinant; copies: 1;1; dsDNA, one strand shown
T2 sequence 1: T1 sequence
T2 sequence 2: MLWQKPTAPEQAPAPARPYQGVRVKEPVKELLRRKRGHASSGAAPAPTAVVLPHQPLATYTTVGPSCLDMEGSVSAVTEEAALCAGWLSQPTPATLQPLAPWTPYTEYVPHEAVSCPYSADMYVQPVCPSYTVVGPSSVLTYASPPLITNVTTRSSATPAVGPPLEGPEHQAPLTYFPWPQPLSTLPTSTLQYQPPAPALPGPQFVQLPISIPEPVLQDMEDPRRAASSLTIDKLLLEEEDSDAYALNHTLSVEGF
How it was run: as §1

Chain of POU1 (OCT1 POU domain) (P14859 260-458): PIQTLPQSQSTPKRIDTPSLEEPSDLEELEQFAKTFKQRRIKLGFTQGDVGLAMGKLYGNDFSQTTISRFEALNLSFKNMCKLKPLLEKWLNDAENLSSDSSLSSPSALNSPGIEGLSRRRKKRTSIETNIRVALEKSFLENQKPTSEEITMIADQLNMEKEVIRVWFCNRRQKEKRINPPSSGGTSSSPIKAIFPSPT

Sequence: ATCAGAAC
- binding signal [1]: 0.0214 % of ANNNNAAN 8-mers
- binding signal [2]: 0.0242 % of ANNNNAAN 8-mers
- binding signal [3]: 0.0238 % of ANNNNAAN 8-mers
- binding signal [4]: 0.0371 % of ANNNNAAN 8-mers

Sequence: ACACCAAG
- binding signal [1]: 0.0103 % of ANNNNAAN 8-mers
- binding signal [2]: 0.0178 % of ANNNNAAN 8-mers
- binding signal [3]: 0.0129 % of ANNNNAAN 8-mers
- binding signal [4]: 0.0124 % of ANNNNAAN 8-mers

Sequence: ACCCCAAA
- binding signal [1]: 0.0198 % of ANNNNAAN 8-mers
- binding signal [2]: 0.0104 % of ANNNNAAN 8-mers
- binding signal [3]: 0.0109 % of ANNNNAAN 8-mers
- binding signal [4]: 0.0124 % of ANNNNAAN 8-mers

Sequence: ATAGTAAT
- binding signal [1]: 0.116 % of ANNNNAAN 8-mers
- binding signal [2]: 0.148 % of ANNNNAAN 8-mers
- binding signal [3]: 0.0702 % of ANNNNAAN 8-mers
- binding signal [4]: 0.0867 % of ANNNNAAN 8-mers

Sequence: AGCAAAAA
- binding signal [1]: 0.0831 % of ANNNNAAN 8-mers
- binding signal [2]: 0.0604 % of ANNNNAAN 8-mers
- binding signal [3]: 0.11 % of ANNNNAAN 8-mers
- binding signal [4]: 0.0644 % of ANNNNAAN 8-mers

Sequence: AGTTAAAA
- binding signal [1]: 0.0778 % of ANNNNAAN 8-mers
- binding signal [2]: 0.0915 % of ANNNNAAN 8-mers
- binding signal [3]: 0.0831 % of ANNNNAAN 8-mers
- binding signal [4]: 0.0537 % of ANNNNAAN 8-mers

Sequence: ATCTAAAT
- binding signal [1]: 0.172 % of ANNNNAAN 8-mers
- binding signal [2]: 0.227 % of ANNNNAAN 8-mers
- binding signal [3]: 0.123 % of ANNNNAAN 8-mers
- binding signal [4]: 0.123 % of ANNNNAAN 8-mers

Sequence: ACTCAAAC
- binding signal [1]: 0.0187 % of ANNNNAAN 8-mers
- binding signal [2]: 0.027 % of ANNNNAAN 8-mers
- binding signal [3]: 0.03 % of ANNNNAAN 8-mers
- binding signal [4]: 0.0149 % of ANNNNAAN 8-mers

Sequence: AAGAAAAT
- binding signal [1]: 0.158 % of ANNNNAAN 8-mers
- binding signal [2]: 0.125 % of ANNNNAAN 8-mers
- binding signal [3]: 0.226 % of ANNNNAAN 8-mers
- binding signal [4]: 0.0958 % of ANNNNAAN 8-mers

Sequence: ACCATAAA
- binding signal [1]: 0.0625 % of ANNNNAAN 8-mers
- binding signal [2]: 0.0662 % of ANNNNAAN 8-mers
- binding signal [3]: 0.0304 % of ANNNNAAN 8-mers
- binding signal [4]: 0.0264 % of ANNNNAAN 8-mers

Sequence: ATTCCAAT
- binding signal [1]: 0.0767 % of ANNNNAAN 8-mers
- binding signal [2]: 0.11 % of ANNNNAAN 8-mers
- binding signal [3]: 0.057 % of ANNNNAAN 8-mers
- binding signal [4]: 0.0751 % of ANNNNAAN 8-mers

Sequence: ATACGAAG
- binding signal [1]: 0.0481 % of ANNNNAAN 8-mers
- binding signal [2]: 0.0552 % of ANNNNAAN 8-mers
- binding signal [3]: 0.0574 % of ANNNNAAN 8-mers
- binding signal [4]: 0.0388 % of ANNNNAAN 8-mers

Sequence: AAGCCAAC
- binding signal [1]: 0.0137 % of ANNNNAAN 8-mers
- binding signal [2]: 0.0161 % of ANNNNAAN 8-mers
- binding signal [3]: 0.0109 % of ANNNNAAN 8-mers
- binding signal [4]: 0.0107 % of ANNNNAAN 8-mers

Sequence: AAGCTAAA
- binding signal [1]: 0.0347 % of ANNNNAAN 8-mers
- binding signal [2]: 0.0449 % of ANNNNAAN 8-mers
- binding signal [3]: 0.0453 % of ANNNNAAN 8-mers
- binding signal [4]: 0.0347 % of ANNNNAAN 8-mers

Sequence: AACTAAAC
- binding signal [1]: 0.0225 % of ANNNNAAN 8-mers
- binding signal [2]: 0.0299 % of ANNNNAAN 8-mers
- binding signal [3]: 0.0289 % of ANNNNAAN 8-mers
- binding signal [4]: 0.0264 % of ANNNNAAN 8-mers

Sequence: ATCCAAAG
- binding signal [1]: 0.0427 % of ANNNNAAN 8-mers
- binding signal [2]: 0.0397 % of ANNNNAAN 8-mers
- binding signal [3]: 0.0566 % of ANNNNAAN 8-mers
- binding signal [4]: 0.0446 % of ANNNNAAN 8-mers

Sequence: AAGGTAAA
- binding signal [1]: 0.108 % of ANNNNAAN 8-mers
- binding signal [2]: 0.109 % of ANNNNAAN 8-mers
- binding signal [3]: 0.144 % of ANNNNAAN 8-mers
- binding signal [4]: 0.0933 % of ANNNNAAN 8-mers

Sequence: AGGGAAAT
- binding signal [1]: 0.549 % of ANNNNAAN 8-mers
- binding signal [2]: 0.365 % of ANNNNAAN 8-mers
- binding signal [3]: 0.963 % of ANNNNAAN 8-mers
- binding signal [4]: 0.713 % of ANNNNAAN 8-mers

Sequence: AGTCCAAT
- binding signal [1]: 0.0385 % of ANNNNAAN 8-mers
- binding signal [2]: 0.0466 % of ANNNNAAN 8-mers
- binding signal [3]: 0.0421 % of ANNNNAAN 8-mers
- binding signal [4]: 0.0371 % of ANNNNAAN 8-mers

Sequence: ATATCAAC
- binding signal [1]: 0.0481 % of ANNNNAAN 8-mers
- binding signal [2]: 0.0449 % of ANNNNAAN 8-mers
- binding signal [3]: 0.0367 % of ANNNNAAN 8-mers
- binding signal [4]: 0.0471 % of ANNNNAAN 8-mers

Sequence: ACAGTAAG
- binding signal [1]: 0.0328 % of ANNNNAAN 8-mers
- binding signal [2]: 0.0253 % of ANNNNAAN 8-mers
- binding signal [3]: 0.032 % of ANNNNAAN 8-mers
- binding signal [4]: 0.0272 % of ANNNNAAN 8-mers

Sequence: AACATAAC
- binding signal [1]: 0.0526 % of ANNNNAAN 8-mers
- binding signal [2]: 0.0506 % of ANNNNAAN 8-mers
- binding signal [3]: 0.0347 % of ANNNNAAN 8-mers
- binding signal [4]: 0.033 % of ANNNNAAN 8-mers

Sequence: AGTATAAG
- binding signal [1]: 0.0397 % of ANNNNAAN 8-mers
- binding signal [2]: 0.0587 % of ANNNNAAN 8-mers
- binding signal [3]: 0.041 % of ANNNNAAN 8-mers
- binding signal [4]: 0.0454 % of ANNNNAAN 8-mers

Sequence: ACTGAAAG
- binding signal [1]: 0.0172 % of ANNNNAAN 8-mers
- binding signal [2]: 0.0196 % of ANNNNAAN 8-mers
- binding signal [3]: 0.0273 % of ANNNNAAN 8-mers
- binding signal [4]: 0.0231 % of ANNNNAAN 8-mers

Sequence: ATATCAAA
- binding signal [1]: 0.0877 % of ANNNNAAN 8-mers
- binding signal [2]: 0.0806 % of ANNNNAAN 8-mers
- binding signal [3]: 0.0823 % of ANNNNAAN 8-mers
- binding signal [4]: 0.0726 % of ANNNNAAN 8-mers

Sequence: ATTCTAAG
- binding signal [1]: 0.0747 % of ANNNNAAN 8-mers
- binding signal [2]: 0.0857 % of ANNNNAAN 8-mers
- binding signal [3]: 0.0593 % of ANNNNAAN 8-mers
- binding signal [4]: 0.0702 % of ANNNNAAN 8-mers

Sequence: AAGCAAAG
- binding signal [1]: 0.0847 % of ANNNNAAN 8-mers
- binding signal [2]: 0.0501 % of ANNNNAAN 8-mers
- binding signal [3]: 0.125 % of ANNNNAAN 8-mers
- binding signal [4]: 0.0537 % of ANNNNAAN 8-mers

Sequence: ACCTTAAG
- binding signal [1]: 0.0198 % of ANNNNAAN 8-mers
- binding signal [2]: 0.0219 % of ANNNNAAN 8-mers
- binding signal [3]: 0.0187 % of ANNNNAAN 8-mers
- binding signal [4]: 0.0281 % of ANNNNAAN 8-mers

Sequence: ATCTGAAT
- binding signal [1]: 0.201 % of ANNNNAAN 8-mers
- binding signal [2]: 0.232 % of ANNNNAAN 8-mers
- binding signal [3]: 0.102 % of ANNNNAAN 8-mers
- binding signal [4]: 0.126 % of ANNNNAAN 8-mers

Sequence: AGGTCAAC
- binding signal [1]: 0.0198 % of ANNNNAAN 8-mers
- binding signal [2]: 0.0288 % of ANNNNAAN 8-mers
- binding signal [3]: 0.0269 % of ANNNNAAN 8-mers
- binding signal [4]: 0.0289 % of ANNNNAAN 8-mers
